Test results: PubChem BioAssay (EPA / NIEHS)
Calls of active or inactive are those of the source. The calls were made as follows: active = hit-call score of the fitted dose curve at least 0.9, where 1 is the maximum; inactive = score below 0.9.

Assays:
[1] = ATG_CRE_CIS: Attagene CIS-FACTORIAL HepG2 Assay for human cAMP Responsive Element (CRE) binding protein 3 (AID 2282926); conditions: HepG2 CRE cis-reporter, Attagene multiplexed mRNA; actives raise or lower the signal
Method in brief: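 HepG2 cells transiently transfected with a multiplexed reporter library (CRE-driven unit among them) were dosed for 24 h. Reporter mRNA was quantified by RT-PCR, fluorescent labelling, HpaI digestion and capillary electrophoresis, with bidirectional fitting against DMSO baseline.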

[2] = ATG_DR4_LXR_CIS: Attagene CIS-FACTORIAL HepG2 Assay for human Liver X Receptor (LXR), DR4 submotif (AID 2282929); conditions: HepG2 Attagene DR4 cis-reporter, mRNA transcription; actives raise or lower the signal
Method in brief: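 Transiently transfected HepG2 liver cells; cis-regulated reporters; 24 h dosing. RT-PCR plus CE read-out of reporter mRNA. DMSO baseline, bidirectional curve fitting.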

[3] = ATG_AP_2_CIS: Attagene CIS-FACTORIAL HepG2 Assay for human Activator Protein 2 (AP-2) (AID 2282932); conditions: HepG2 AP-2 cis-reporter, Attagene transcription factor profiling; actives raise or lower the signal
Method in brief: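 Step one: transient transfection of HepG2 with reporter transcription units. Step two: 24 h chemical exposure. Step three: RNA extraction, RT-PCR, labelled fragment analysis by capillary electrophoresis; DMSO serves as baseline.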

[4] = ATG_BRE_CIS: Attagene CIS-FACTORIAL HepG2 Assay for human Bone Morphogenetic Protein (BMP) Response Element (BRE) (AID 2282933); conditions: HepG2 BMP response element reporter, Attagene transcription factor profiling; actives raise or lower the signal
Method in brief: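 Endogenous transcription factor activity read in transiently transfected HepG2 cells after 24 h chemical exposure. Bidirectional curve fitting against DMSO; readout is reporter transcript level by RT-PCR with capillary electrophoresis of labelled products.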

[5] = biological target: Transcription factor E2F1 (Homo sapiens) (UniProt Q01094); assay: ATG_E2F_CIS: Attagene CIS-FACTORIAL HepG2 Assay for human E2F Transcription Factor 1 (AID 2282935); conditions: HepG2 Attagene cis-reporter, E2F reporter RNA transcripts; actives raise or lower the signal
Sequence of Transcription factor E2F1 (Homo sapiens) (Q01094 whole entry, looked up): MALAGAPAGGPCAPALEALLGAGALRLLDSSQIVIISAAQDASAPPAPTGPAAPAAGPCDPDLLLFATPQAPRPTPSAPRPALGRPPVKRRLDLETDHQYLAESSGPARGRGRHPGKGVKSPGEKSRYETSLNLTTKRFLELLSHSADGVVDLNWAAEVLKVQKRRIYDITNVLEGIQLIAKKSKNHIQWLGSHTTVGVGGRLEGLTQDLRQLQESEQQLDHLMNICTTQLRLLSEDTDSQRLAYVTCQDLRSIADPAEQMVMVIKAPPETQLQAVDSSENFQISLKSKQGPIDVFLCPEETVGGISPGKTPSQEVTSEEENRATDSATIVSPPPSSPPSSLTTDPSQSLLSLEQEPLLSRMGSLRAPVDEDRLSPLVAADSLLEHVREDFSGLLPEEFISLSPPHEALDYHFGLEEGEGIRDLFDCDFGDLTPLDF
Method in brief: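 Total RNA from 24 h-treated, reporter-transfected HepG2 cells undergoes DNase I treatment, oligo(dT) reverse transcription, PCR and 6-FAM primer extension before capillary electrophoresis.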

[6] = ATG_E_Box_CIS: Attagene CIS-FACTORIAL HepG2 Assay for human Enhancer Box (E-box) (AID 2282936); conditions: HepG2 E-box cis-reporter transcription, actives raise or lower the signal
Method in brief: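 DMSO served as negative control and baseline for bidirectional fitting. Human hepatoma HepG2 cells, transiently transfected with cis-reporter constructs, were dosed 24 h; reporter mRNA read by RT-PCR and capillary electrophoresis.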

[7] = ATG_M_19_CIS: Attagene CIS-FACTORIAL HepG2 Assay for M19 Transcription Factor (Internal Marker) (AID 2282939); conditions: HepG2 Attagene CIS-FACTORIAL M19 internal marker reporter; actives raise or lower the signal
Method in brief: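 Internal marker readout, fitted in both directions against DMSO, from HepG2 cells carrying transfected cis-element reporter constructs; RT-PCR and capillary electrophoresis of reporter mRNA after 24 h exposure.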

[8] = ATG_Ets_CIS: Attagene CIS-FACTORIAL HepG2 Assay for human Erythroblast Transformation Specific (ETS) (AID 2282941); conditions: HepG2 ETS cis-reporter transcription, actives raise or lower the signal
Method in brief: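 HepG2 cells transiently transfected with cis-promoter reporter transcription units were dosed for 24 h; reporter mRNA was measured by RT-PCR, 6-FAM primer extension, HpaI digestion and capillary electrophoresis, with bidirectional fitting against DMSO baseline.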

[9] = biological target: Hepatocyte nuclear factor 3-beta (Homo sapiens) (UniProt Q9Y261); assay: ATG_FoxA2_CIS: Attagene CIS-FACTORIAL HepG2 Assay for human Forkhead box A2 (FOXA2) (AID 2282942); conditions: HepG2 cis-reporter transcription factor activity, 24 h; actives raise or lower the signal
Sequence of Hepatocyte nuclear factor 3-beta (Homo sapiens) (Q9Y261 whole entry, looked up): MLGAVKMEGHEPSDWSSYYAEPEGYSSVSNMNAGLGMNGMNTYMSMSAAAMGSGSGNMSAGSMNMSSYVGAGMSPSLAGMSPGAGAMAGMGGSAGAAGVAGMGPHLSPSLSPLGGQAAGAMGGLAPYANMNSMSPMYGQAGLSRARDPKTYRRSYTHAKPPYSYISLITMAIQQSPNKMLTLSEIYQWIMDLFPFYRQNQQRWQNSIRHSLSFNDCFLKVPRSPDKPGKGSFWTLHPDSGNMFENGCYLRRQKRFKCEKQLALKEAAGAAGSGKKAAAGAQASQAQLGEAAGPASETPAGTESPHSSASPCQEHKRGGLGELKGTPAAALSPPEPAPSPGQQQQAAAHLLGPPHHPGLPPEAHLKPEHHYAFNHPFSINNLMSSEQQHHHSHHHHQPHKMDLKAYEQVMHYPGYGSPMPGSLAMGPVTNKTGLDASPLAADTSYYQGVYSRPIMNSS
Method in brief: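 Multiplexed cis-element reporter assay in transiently transfected HepG2. Twenty-four hours post-dosing, RNA was reverse-transcribed, amplified, FAM-labelled, HpaI-digested and separated by CE. Activity gain or loss relative to DMSO.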

[10] = ATG_FoxO_CIS: Attagene CIS-FACTORIAL HepG2 Assay for human Forkhead box O (FoxO) (AID 2282943); conditions: HepG2 Attagene cis-reporter, FoxO element, mRNA; actives raise or lower the signal
Method in brief: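 Human hepatoma HepG2 cells carry transiently introduced reporter transcription units controlled by cis promoter elements. Chemical treatment lasted 24 h, and mRNA signal was compared with DMSO.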

[11] = ATG_GATA_CIS: Attagene CIS-FACTORIAL HepG2 Assay for human GATA Binding Protein (AID 2282944); conditions: HepG2 GATA cis-element reporter, Attagene multiplex mRNA; actives raise or lower the signal
Method in brief: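 Reporter transcripts from a GATA cis-regulated unit, among multiplexed reporters in transfected HepG2 cells, were measured by RT-PCR with capillary electrophoresis after 24 h dosing. Induction or loss scored relative to DMSO.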

[12] = ATG_M_32_CIS: Attagene CIS-FACTORIAL HepG2 Assay for M32 Transcription Factor (Internal Marker) (AID 2282949); conditions: HepG2 Attagene cis-factorial M32 reporter, mRNA; actives raise or lower the signal;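 also: background control marker of the multiplexed CIS panel rather than a real target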
Method in brief: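 Internal background marker read-out: RT-PCR/capillary electrophoresis fluorescence of reporter transcripts from transiently transfected HepG2 cells after 24 h chemical exposure. Activity fitted bidirectionally relative to DMSO negative control.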

[13] = ATG_PXRE_CIS: Attagene CIS-FACTORIAL HepG2 Assay for human Pregnane X Receptor Element (PXRE) (AID 2282957); conditions: HepG2 Attagene CIS-FACTORIAL PXRE reporter, mRNA; actives raise or lower the signal
Method in brief: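 HepG2 cells transiently transfected with cis-regulated multiple reporter transcription units; endogenous factor activity measured as reporter mRNA 24 h after dosing. RT-PCR, fluorescent primer extension, HpaI digestion, capillary electrophoresis; bidirectional fit versus DMSO baseline.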

[14] = ATG_Sox_CIS: Attagene CIS-FACTORIAL HepG2 Assay for human SRY-box transcription factor (SOX) (AID 2282960); conditions: HepG2 Attagene cis-factorial SOX reporter, mRNA; actives raise or lower the signal
Method in brief: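 Fluorescence-labelled cDNA fragments from reporter transcripts, sized by CE, give the signal. Cells: HepG2, transiently transfected with cis-regulated reporter units. Exposure 24 h; DMSO negative control; bidirectional curve fitting.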

[15] = biological target: Transcription factor Sp1 (Homo sapiens) (UniProt P08047); assay: ATG_Sp1_CIS: Attagene CIS-FACTORIAL HepG2 Assay for human Specificity Protein 1 (Sp1) (AID 2282961); conditions: HepG2 Sp1 cis-reporter transcription, actives raise or lower the signal
Sequence of Transcription factor Sp1 (Homo sapiens) (P08047 whole entry, looked up): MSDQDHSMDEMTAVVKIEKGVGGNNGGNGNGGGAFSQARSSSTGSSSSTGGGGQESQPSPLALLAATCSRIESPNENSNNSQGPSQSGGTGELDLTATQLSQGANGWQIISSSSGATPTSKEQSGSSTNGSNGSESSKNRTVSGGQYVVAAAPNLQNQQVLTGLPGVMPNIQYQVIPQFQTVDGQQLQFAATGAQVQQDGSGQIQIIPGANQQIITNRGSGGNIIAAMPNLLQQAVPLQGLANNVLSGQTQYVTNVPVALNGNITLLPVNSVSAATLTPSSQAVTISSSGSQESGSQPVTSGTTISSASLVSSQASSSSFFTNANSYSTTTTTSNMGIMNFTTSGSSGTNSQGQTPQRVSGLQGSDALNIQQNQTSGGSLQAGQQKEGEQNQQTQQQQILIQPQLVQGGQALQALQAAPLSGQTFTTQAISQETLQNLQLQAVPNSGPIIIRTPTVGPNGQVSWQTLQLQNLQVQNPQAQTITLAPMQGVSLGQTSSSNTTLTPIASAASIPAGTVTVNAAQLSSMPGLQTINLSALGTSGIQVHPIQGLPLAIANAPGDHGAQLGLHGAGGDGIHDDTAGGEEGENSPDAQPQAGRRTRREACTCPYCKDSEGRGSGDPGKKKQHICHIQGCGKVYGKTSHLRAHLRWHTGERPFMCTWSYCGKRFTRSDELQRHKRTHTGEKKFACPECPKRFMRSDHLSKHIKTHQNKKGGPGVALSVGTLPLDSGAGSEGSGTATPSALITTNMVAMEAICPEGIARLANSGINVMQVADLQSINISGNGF
Method in brief: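 Chemicals are dosed onto HepG2 cells transfected with multiple cis-promoter reporter constructs, and after 24 h reporter RNA is reverse-transcribed, PCR-amplified and resolved by capillary electrophoresis for fluorescence quantitation; activity is scored up or down against DMSO.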

[16] = ATG_SREBP_CIS: Attagene CIS-FACTORIAL HepG2 Assay for human Sterol Regulatory Element Binding (SREBP) (AID 2282962); conditions: HepG2 Attagene cis-factorial SREBP reporter, mRNA; actives raise or lower the signal
Method in brief: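 HepG2 cells transiently transfected with multiplexed cis-element reporter units report endogenous transcription factor activity. After 24 h of chemical exposure, reporter mRNA was quantified by RT-PCR, 6-FAM labelling, HpaI digestion and capillary electrophoresis; bidirectional fits used DMSO as baseline.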

[17] = biological target: Signal transducer and activator of transcription 3 (Homo sapiens) (UniProt P40763); assay: ATG_STAT3_CIS: Attagene CIS-FACTORIAL HepG2 Assay for human Signal Transducer and Activator of Transcription 3 (STAT3) (AID 2282963); conditions: HepG2, Attagene cis-factorial STAT3 reporter transcription; actives raise or lower the signal
Sequence of Signal transducer and activator of transcription 3 (Homo sapiens) (P40763 whole entry, looked up): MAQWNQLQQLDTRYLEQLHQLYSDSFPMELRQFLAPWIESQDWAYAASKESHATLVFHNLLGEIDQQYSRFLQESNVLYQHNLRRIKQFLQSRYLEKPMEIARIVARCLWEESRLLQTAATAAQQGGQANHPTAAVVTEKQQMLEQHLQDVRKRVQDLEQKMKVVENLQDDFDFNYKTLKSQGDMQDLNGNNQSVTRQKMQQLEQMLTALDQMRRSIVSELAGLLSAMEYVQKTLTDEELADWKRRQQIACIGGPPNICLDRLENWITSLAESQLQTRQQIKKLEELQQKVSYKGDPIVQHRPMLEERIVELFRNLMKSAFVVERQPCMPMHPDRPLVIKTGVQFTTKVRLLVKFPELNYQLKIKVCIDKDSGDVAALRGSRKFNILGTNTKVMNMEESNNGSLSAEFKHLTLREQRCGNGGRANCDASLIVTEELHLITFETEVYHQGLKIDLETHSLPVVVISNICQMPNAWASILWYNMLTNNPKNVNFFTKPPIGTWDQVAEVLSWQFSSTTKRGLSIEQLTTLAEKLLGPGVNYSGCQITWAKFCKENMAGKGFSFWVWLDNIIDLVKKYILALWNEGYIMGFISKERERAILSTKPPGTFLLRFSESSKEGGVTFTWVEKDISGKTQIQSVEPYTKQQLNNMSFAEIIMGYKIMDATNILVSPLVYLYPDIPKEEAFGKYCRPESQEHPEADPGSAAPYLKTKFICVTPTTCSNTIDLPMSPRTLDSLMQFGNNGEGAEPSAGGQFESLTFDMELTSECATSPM
Method in brief: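 After a 24 h compound incubation, total RNA from MRTU-transfected HepG2 cells was converted to cDNA and reporter sequences PCR-amplified, labelled and profiled by capillary electrophoresis. Gain and loss of signal were referenced to DMSO.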

[18] = ATG_TA_CIS: Attagene CIS-FACTORIAL HepG2 Assay for human TA Basal Promoter (AID 2282964); conditions: HepG2 Attagene CIS-factorial TA basal promoter reporter; actives raise or lower the signal
Method in brief: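 Background-control readout: TA basal promoter reporter mRNA, fitted in both directions relative to DMSO. Measured by RT-PCR and capillary electrophoresis 24 hours after treating HepG2 human liver cells transiently carrying multiplexed cis-regulated reporter constructs.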

[19] = ATG_TCF_b_cat_CIS: Attagene CIS-FACTORIAL HepG2 Assay for human T-Cell-Factor with beta-catenin (TCF/b-cat) (AID 2282965); conditions: HepG2 TCF/beta-catenin cis-reporter transcription, actives raise or lower the signal
Method in brief: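 Measured: reporter mRNA in HepG2 transiently transfected with cis-promoter reporter units, 24 h after chemical addition. Fitting was bidirectional, DMSO as negative control.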

[20] = ATG_TGFb_CIS: Attagene CIS-FACTORIAL HepG2 Assay for human Transforming Growth Factor (TGF) (AID 2282967); conditions: HepG2 Attagene CIS TGFb reporter, mRNA transcription; actives raise or lower the signal
Method in brief: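 Endogenous TGFB1-linked transcription factor activity read as reporter mRNA via RT-PCR and capillary electrophoresis, 24 h after dosing transiently transfected HepG2 cells. Gain or loss of signal fitted relative to DMSO.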

Measured: AC50

COc1cc(OC)c(OC)cc1C=O
active: [13] 50.5 µM
inactive: all other assays above

O=C1C=CC(=O)C=C1
active: [13] 26.4 µM
inactive: all other assays above

NNc1ccccc1
active: [13] 38.9 µM
inactive: all other assays above

Oc1ccc(Cl)cc1
active: [13] 27.9 µM
inactive: all other assays above

O=S(=O)(c1ccccc1)c1ccccc1
active: [13] 20.1 µM
inactive: all other assays above

Nc1ccc(Cl)c(Cl)c1
active: [2] 134 µM
inactive: all other assays above

C=C(Cl)CCl
active: [13] 52 µM
inactive: all other assays above
